A short description of experiment [1]: CCTE_Deisenroth_5AR_NBTE_acceptor: CCTE's 5alpha-reductase NanoBRET Target Engagement Assay - Autofluorescence Screen, Deisenroth Lab (AID 2284321; active = hit-call score of the fitted dose curve at least 0.9, where 1 is the maximum; inactive = score below 0.9;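 also: compound fluorescence in the acceptor channel under 460 nm excitation flags autofluorescence artifacts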). Conditions: actives raise or lower the signal. The method in brief:
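Chemicals diluted to a nominal 100 uM in DMSO were scanned at 460 nm excitation. Samples were read in three independent runs (n=3). Gain or loss of acceptor signal was fitted relative to DMSO.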
(BRET reads energy transfer from a luciferase to a nearby fluorophore.)

Another experiment relates to SRD5A2 (gene 6716). The experiment can be described thus: CCTE_Deisenroth_5AR_NBTE_ratio: CCTE's 5alpha-reductase NanoBRET Target Engagement Assay - Ratio, Deisenroth Lab (AID 2284322; active = hit-call score of the fitted dose curve at least 0.9, where 1 is the maximum; inactive = score below 0.9). Particulars: actives raise or lower the signal. The procedure, abridged:
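Reverse-transfect HEK293T with pNLF1-C-SRD5A2, express 20 h. Pre-incubate cells with chemical 3 h (8-point series, 10 nM - 29.9 uM, duplicate). Add testosterone tracer, 2 h more. Add substrate/inhibitor, read donor and acceptor emission.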

The subject of a further experiment is SERPINA7 (gene 6906). The experiment can be described thus: CCTE_GLTED_hTBG: CCTE's human Thyroxine-binding Globulin (TBG) Inhibition Assay, Great Lakes Toxicology and Ecology Division (GLTED) Lab (AID 2284343).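 Also: active chemicals lower fluorescence versus DMSO baseline by displacing probe.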 The method in brief:
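Measures how far test chemicals displace ANSA bound to purified human TBG. The read-out is fluorescence at 380 nm excitation and 475 nm emission, taken after 2 h of incubation.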

The nature of experiment [2]: VALA_TUBIPS_Agonist_TubuleLength: VALA Sciences human iPS-derived Endothelial Tubule Formation (TUBIPS) Agonism Assay (AID 2284311). The method in brief:
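Human iPS-derived endothelial cells were exposed to compound for 72 h. Tubule formation was imaged by high-content fluorescence and scored as gain of signal relative to DMSO vehicle (agonist mode).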

Experiment [3] in a line: VALA_TUBIPS_Antagonist_TubuleLength: VALA Sciences human iPS-derived Endothelial Tubule Formation (TUBIPS) Antagonist Assay (AID 2284313). The method in brief: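 Cells grown 3 days with 10 ng/ml VEGF, then exposed to compounds in VEGF medium for another 3 days. After fixation, nuclear stain and CD31 immunofluorescence imaging gave mean total tubule length against 0.1% DMSO; suramin (100 uM) inhibition control.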

Experiment [4] is described as follows: VALA_MIGHUV2_CellCount: Viability Assessment in the VALA Sciences human Umbilical Vein Endothelial Cell Migration (MIGHUV) Assay, Area of Scratch Wound after Recovery (AID 2284314). The method in brief: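 Scratch-wounded HUVEC monolayers received test chemical within 30 min, 6-point concentration response in triplicate, 0.1 % DMSO vehicle. After 24 h wound recovery, fixed cells were Hoechst-stained and nuclei imaged; loss of signal versus DMSO indicates reduced viability.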

Experiment [5] is described as follows: VALA_MIGHUV2_Bcatenin: VALA Sciences human Umbilical Vein Endothelial Cell Migration (MIGHUV) Assay, Nuclear Translocation of beta-Catenin after Recovery (AID 2284315). The procedure, abridged:
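HUVEC (4000 cells/well) scratch-wounded, dosed within 30 min over 6 concentrations in triplicate, recovered 24 h. After fixation, Hoechst and anti-beta-catenin immunofluorescence imaged for nuclear CTNB. Gain of signal versus 0.1% DMSO.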

Experiment [6] can be described thus: VALA_MIGHUV2_WoundArea: VALA Sciences human Umbilical Vein Endothelial Cell Migration (MIGHUV) Assay, Area of Scratch Wound after Recovery (AID 2284316). The method in brief: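 HUVEC seeded at 9000 cells/well, scratched after 24 h; test chemical added within 30 min, 6-point concentration response in triplicate (0.1% DMSO vehicle). After 24 h wound recovery, cells fixed and Hoechst-stained nuclei in wound area imaged; Cytochalasin D reference control.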

A short description of experiment [7]: TAMU_PeakParms_SingleDonor1434_Asystole: Texas A&M University (TAMU) 1.5-hr Human Induced Pluripotent Stem Cell (iPSC)-derived Cardiomyocytes Calcium (Ca+2) Flux Assay for Cardiotoxicity: Asystole (quiescence of beating) (AID 2284328). The procedure, abridged: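 Average Ca2+-flux peak frequency (beats/s) was recorded in single-donor iPSC-derived cardiomyocytes after 90 min exposure (0.2–100 uM final, 0.5% DMSO). Asystole POD set as EC95 against DMSO, no preprocessing.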

A short description of experiment [8]: VALA_TUBIPS_Antagonist_CellCount: Viability Assessment in the VALA Sciences human iPS-derived Endothelial Tubule Formation (TUBIPS) Antagonism Assay (AID 2284335).
The nature of experiment [9]: VALA_MIGHUV1_ScratchOnly_WoundArea: VALA Sciences human Umbilical Vein Endothelial Cell Migration (MIGHUV) Assay, Area of Scratch Wound Inhibited Recovery (AID 2284336). The method in brief: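 HUVEC monolayers (9000 cells/well) were scratched after 24 h, dosed within 30 min (six concentrations, triplicate, 0.1% DMSO), allowed 24 h recovery, then fixed. Hoechst-stained nuclei in the wound imaged; cytochalasin D as reference.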

Experiment [10] can be described thus: VALA_TUBHUV_Agonist_TubuleLength: VALA Sciences human Umbilical Vein Endothelial Tubule Formation (TUBHUV) Agonism Assay (AID 2284337). The method in brief:
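HUVEC co-cultured with fibroblasts (1:3) 3 days in 10 ng/ml VEGF, then 3 days with compound plus VEGF; 0.1 % DMSO neutral control. Fixed, nuclear and CD31 stained; tubule length by fluorescence imaging.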

Experiment [11] in a line: VALA_TUBIPS_Agonist_CellCount: Viability Assessment in the VALA Sciences human iPS-derived Endothelial Tubule Formation (TUBIPS) Agonism Assay (AID 2284338).
A short description of experiment [12]: CCTE_Mundy_HCI_iCellGluta_NOG_NeuriteLength: CCTE's Neurite Outgrowth Assay in iCellGluta cells for Neurite Length, Mundy Lab (AID 2284318). The method in brief: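 Automated high-content imaging of betaIII-tubulin (Alexa Fluor-488) and Hoechst-stained cells gave neurite length, normalized to the DMSO baseline.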
Experiment [13] is described as follows: CCTE_Mundy_HCI_iCellGluta_NOG_NeuronCount: CCTE's Neurite Outgrowth Assay in iCellGluta cells for Neuron Count, Mundy Lab (AID 2284340).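 Also: cells fixed about 48 h after compound addition.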 The procedure, abridged:
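Neuron count read by automated high-content imaging of Hoechst 33342 and betaIII-tubulin/Alexa Fluor-488 labelling in human iPSC glutamatergic neurons. Activity fitted relative to DMSO.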

The nature of experiment [14]: CCTE_Mundy_HCI_iCellGluta_NOG_NeuriteCount: CCTE's Neurite Outgrowth Assay in iCellGluta cells for Neurite Count, Mundy Lab (AID 2284342).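 Also: chemical exposure about 48 hours starting 2 hours after plating.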
The next experiment concerns TTR (gene 7276). The experiment is described as follows: CCTE_GLTED_hTTR_0.5uM: CCTE's human Transthyretin (hTTR) Inhibition Assay, with 0.5uM TTR, Great Lakes Toxicology and Ecology Division (GLTED) Lab (AID 2284320; active = hit-call score of the fitted dose curve at least 0.9, where 1 is the maximum; inactive = score below 0.9). The procedure, abridged:
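Cell-free displacement assay in which human TTR at 0.5 uM was incubated with test chemical for 2 h. Displacement of the ANSA probe was read by fluorescence at 380 nm excitation/475 nm emission. Loss of signal was fitted in the positive direction versus DMSO.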

The AC50 is the concentration giving half of the maximal activity seen.

Several values for one entry are separate records, joined by “and”; a condition that tells them apart may be missing. Equal entries are not always repeated. Records with an inconclusive call do not appear. Activity calls are given as the source filed them. The calls were made as follows, unless noted: active = hit-call score of the fitted dose curve at least 0.9, where 1 is the maximum; inconclusive = response in the unintended direction; inactive = score below 0.9.

`C[C@H]1CCCC(=O)CCC/C=C/c2cc(O)cc(O)c2C(=O)O1`: the result (in experiment [1]; in the experiment on SRD5A2 (gene 6716)) was inactive. Also, the AC50 in the experiment on SERPINA7 (gene 6906) is 50 µM (active).
`CC(C)(C)c1cc(O)ccc1O`: the molecule was called inactive in experiment [2], in experiment [3], in experiment [7], in experiment [8] and in [9]. The AC50 in experiment [4] was 74.3 µM (active); in experiment [5] it was 82.8 µM (active); in [6], 73 µM (active); in experiment [10], 56 µM (active); in [11] it was 50 µM (active).
Turning to `CC(C)(c1ccc(OCC2CO2)cc1)c1ccc(OCC2CO2)cc1` (centres undefined), the outcome (in [1]; with SRD5A2 (gene 6716)) was inactive.
As for `O=C1C2(Cl)C3(Cl)C4(Cl)C(Cl)(Cl)C5(Cl)C3(Cl)C1(Cl)C5(Cl)C24Cl` (centres undefined), the AC50 in experiment [12] was 15 µM (active); in experiment [13] it was 17.9 µM (active); in experiment [14], 21.6 µM (active). For the same molecule, the call in the experiment with SERPINA7 (gene 6906) was inactive.
Consider `CCCCCCCCc1ccc(O)cc1`, for which the AC50 with SERPINA7 (gene 6906) is 36 µM (active).
Still for that read-out and setting: to `CC(C)(C)CC(C)(C)c1ccc(O)cc1` belongs 5.79 µM (active).
As for `ClCC(Cl)CCl`, the molecule was called inactive in experiment [4], in experiment [6], in [8], in experiment [9], in experiment [10] and in [11].
`COc1cc(-c2ccc(N)c(OC)c2)ccc1N`: the AC50 in the experiment with SERPINA7 (gene 6906) is 19.3 µM (active) and 32.2 µM (active).
With `ClC1(Cl)C2(Cl)C3(Cl)C4(Cl)C(Cl)(Cl)C5(Cl)C3(Cl)C1(Cl)C5(Cl)C24Cl` (centres undefined), the call in the experiment with SERPINA7 (gene 6906) was inactive.
Regarding `c1cc[c]([Hg][c]2ccccc2)cc1`, the result (in experiment [1]; in the experiment with SRD5A2 (gene 6716)) was inactive.
With `CC1(C)CCC(Cc2ccc(Cl)cc2)C1(O)Cn1cncn1` (centres undefined), the AC50 in the experiment on SERPINA7 (gene 6906) was 30.1 µM (active).
Same read-out and setting: the result for `O=C(Cc1ccccc1)c1ccccc1` reads 10 µM (active).
As for `N#CN=C(N)N`, the outcome (in experiment [1]; with SRD5A2 (gene 6716)) was inactive.
Take `O=C(OC1CCCCC1)c1ccccc1C(=O)OC1CCCCC1`: the result (in experiment [1]; with SRD5A2 (gene 6716)) was inactive.
`CC(C)c1cccc(C(C)C)c1O`: the AC50 in the experiment with SERPINA7 (gene 6906) was 44.1 µM (active).
For `O=C(O)C(F)(F)C(F)(F)C(F)(F)C(F)(F)C(F)(F)C(F)(F)C(F)(F)C(F)(F)C(F)(F)C(F)(F)F`, the AC50 with TTR (gene 7276) was 1.98 µM (active); in the experiment on SERPINA7 (gene 6906) it was 2.7 µM (active) and 47.2 µM (active). The call (in [1]; with SRD5A2 (gene 6716)) was inactive.
On to `C[C@@H]1C[C@@H]([C@H](O)CC2CC(=O)NC(=O)C2)C(=O)[C@@H](C)C1`, for which the result in [1] was inactive. Further, in the experiment with SRD5A2 (gene 6716), the AC50 is 0.0871 µM (active).

Values taken from PubChem BioAssay (EPA / NIEHS).
